Peg3 promoter: Peg3 promoter-driven luciferase inhibitors, primary screen, cell-based, HeLa, luciferase luminescence; AID 588405, 2011; inhibition, % at 20 µM; HeLa PEG-Prom luciferase reporter, overnight; 360,000 compounds, 1.7% hits;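 active = inhibition of at least 50% at 20 µM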
ABHD5 PLIN5 PPI: ABHD5-PLIN5 interaction inhibitors, primary screen, cell lysate, split luciferase complementation, luminescence; inhibition, % at 4 µM; Perilipin-5 (Homo sapiens) + 1-acylglycerol-3-phosphate O-acyltransferase ABHD5 (Homo …; Split G. princeps luciferase complementation, 4 h; 360,000 compounds, 0.78% hits;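 active = inhibition above the mean inhibition across every tested compound plus 3 SD, cut at about 22% in these data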
KKLEB cytotox: cytotoxicity in KKLEB CF airway cells, primary screen, cytotoxicity control for CF NF-kB inhibitor project, cell-based, uHTS, fluorescence assay plates. KKLEB CF airway cells viability, ATPlite luminescence, overnight; stronger effect = lower value; cells stimulated with P. aeruginosa culture filtrate. activity change (cytotoxicity), % at 5 µM. 360,000 compounds, 0.36% hits. AID 602141, 2011;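 active = corrected activity change at or below -50% at 5 µM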
MITF TRPM1 inh: inhibitors of MITF-dependent TRPM1 promoter reporter, primary screen, cell-based, SK-MEL-5, single point, luciferase | SK-MEL-5 TRPM1 promoter luciferase, 24 h | inhibition, % at 12.5 µM | 330,000 compounds, 0.83% hits | AID 488899, 2010;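 active = mean inhibition across replicates of 60% or more, whatever share of single replicates reaches that level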
CF NFkB inh: inhibitors of PAF-induced NF-kB signaling, primary screen, cell-based, GFP fluorescence, uHTS; inhibition, % at 5 µM; 360,000 compounds, 0.86% hits; KKLEB NF-kB-GFP reporter, GFP fluorescence overnight;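 active = at least 50% inhibition at 5 µM, scaled per plate between neutral and stimulator controls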;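 note: PAF is a Pseudomonas aeruginosa culture filtrate used as stimulus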
HIF-2a inh: HIF-2a reporter inhibitors, primary screen, luminescence, 786-0 RCC cells; AID 624352, 2012; 360,000 compounds, 0.72% hits; inhibition, % at 18.8 µM; 786-0 RCC cells HIF-2a reporter, luciferase luminescence, overnight;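 active = inhibition of the luminescence signal of 40% or more relative to plate controls, in a single-dose primary screen at 18.75 µM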
Mdm2 MdmX conf: retested Mdm2-MdmX interaction blockers, confirmation, cell-based, luminescence, single concentration, set 2; shares compounds with HIF-2a inh; 740 compounds, 99% hits; inhibition, % at 8 µM; SaOS-2 split-luciferase Mdm2/MdmX complementation;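 active = mean inhibition of the luminescence signal across two replicates at or above 26 percent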
Target sequence (O15151 whole entry, looked up): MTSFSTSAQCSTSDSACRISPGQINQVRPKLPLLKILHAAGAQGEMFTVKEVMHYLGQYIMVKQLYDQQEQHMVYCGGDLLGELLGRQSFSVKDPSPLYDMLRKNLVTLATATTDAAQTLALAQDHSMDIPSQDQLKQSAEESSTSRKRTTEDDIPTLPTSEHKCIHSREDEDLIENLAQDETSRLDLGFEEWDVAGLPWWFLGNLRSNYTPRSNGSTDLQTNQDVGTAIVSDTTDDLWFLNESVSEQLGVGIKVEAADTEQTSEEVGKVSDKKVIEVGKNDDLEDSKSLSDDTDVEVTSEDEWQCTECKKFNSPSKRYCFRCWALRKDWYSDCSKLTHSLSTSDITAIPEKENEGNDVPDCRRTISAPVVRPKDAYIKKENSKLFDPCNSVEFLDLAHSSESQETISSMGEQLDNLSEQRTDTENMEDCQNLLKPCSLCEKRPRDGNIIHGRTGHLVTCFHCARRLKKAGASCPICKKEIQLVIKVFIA
Target sequence (Q00987 whole entry, looked up): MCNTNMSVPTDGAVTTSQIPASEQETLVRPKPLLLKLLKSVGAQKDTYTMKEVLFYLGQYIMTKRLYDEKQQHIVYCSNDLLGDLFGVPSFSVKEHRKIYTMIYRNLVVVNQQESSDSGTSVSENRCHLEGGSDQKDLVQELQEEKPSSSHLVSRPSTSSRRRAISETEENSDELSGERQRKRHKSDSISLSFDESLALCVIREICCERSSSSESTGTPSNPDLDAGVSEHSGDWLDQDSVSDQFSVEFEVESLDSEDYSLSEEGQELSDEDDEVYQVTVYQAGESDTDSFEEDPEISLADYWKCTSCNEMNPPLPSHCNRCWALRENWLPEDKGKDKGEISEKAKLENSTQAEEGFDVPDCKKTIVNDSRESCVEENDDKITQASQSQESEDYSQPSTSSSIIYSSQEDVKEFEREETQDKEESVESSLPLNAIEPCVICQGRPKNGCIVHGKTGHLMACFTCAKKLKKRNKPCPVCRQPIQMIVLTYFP
HIF-2a inh conf: HIF-2a reporter inhibitor retest, confirmation, luminescence, 786-0 RCC cells | shares compounds with HIF-2a inh | HIF-2a luciferase reporter luminescence, overnight | inhibition, % at 18.8 µM | 1,800 compounds, 56% hits;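 active = mean inhibition across four replicates of at least 40 percent at the single tested concentration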
HIF-1a counter: HIF-1a luciferase reporter signal reduction – MiaPaCa-2 cells, single concentration, counter-screen for HIF-2a inhibitor project, confirmation | shares compounds with HIF-2a inh | MiaPaCa-2 HIF-1a luciferase reporter, desferoxamine, overnight | inhibition, % at 18.8 µM | 1,800 compounds, 72% hits | AID 651589, 2012;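 active = mean inhibition of the reporter signal across four replicates at the single tested dose of 50% or more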
Numbers stand for hits; 0 = inactive; ? = inconclusive; - = no result shown; ! = a repeat was not active. A selection: hits, their analogues and other compounds. The true share with any hit is near 3.1%.

SMILES	Peg3 promoter	ABHD5 PLIN5 PPI	KKLEB cytotox	MITF TRPM1 inh	CF NFkB inh	HIF-2a inh	HIF-2a inh conf	HIF-1a counter	others
COc1ccc(NC(=O)c2cc([N+](=O)[O-])ccc2O)cc1	83.4	0	0	83.7	0	70.7	85.5	101.8
COc1ccc(OCc2cc(=O)c3ccc4c(c3o2)C=CC(C)(C)O4)cc1OC	0	0	0	0	0	0	-	-
Cc1cc(C)n(S(=O)(=O)/C=C/c2ccccc2)n1	0	0	0	0	0	0	-	-	Mdm2 MdmX conf=93
CC(C)CC(=O)Nc1nnc(SCC(=O)NCC2CCCO2)s1 (stereo not given)	0	0	0	0	0	0	-	-
OCc1ccc(-c2cncc3nccn23)cc1	0	0	0	-	0	0	-	-
O=C(/C=C/c1ccc([N+](=O)[O-])cc1)c1cccs1	0	0	0	0	0	0	-	-
CC1(C)Cc2c(cnn2-c2cccc(F)c2)C(NC(=O)CN2CCCC2=O)C1 (stereo not given)	0	0	0	0	0	0	-	-
CCN1CSC(=S)N(Cc2ccc(OC)cc2)C1	0	0	0	0	0	66.7	0	0
O=C(NCc1ccco1)c1cc(S(=O)(=O)NC2CC2)ccc1Br	0	0	0	0	0	0	-	-
COc1ccc(C(=O)O/N=C(\N)Cc2ccc(Cl)c(Cl)c2)cc1OC	104.2	0	0	0	0	87.9	0	0
Cc1ccccc1OCc1n(CC(=O)OC2CC(C)CCC2C(C)C)c2ccccc2[n+]1C (stereo not given)	102	0	-83	97!	83	94!	0	107	Mdm2 MdmX conf=102
COc1cc(SC#N)ccc1N=Cc1c(C)[nH]n(-c2ccc(C)c(C)c2)c1=O	100.4	0	0	87.8	0	0	-	-	Mdm2 MdmX conf=98.5
OC[C@H]1O[C@@H](n2cnc3c(NC4CCCC4)ncnc32)[C@H](O)[C@@H]1O	0	0	0	0	0	0	-	-
COc1ccc(CC2=C(O)c3ccccc3C(=O)C2=O)cc1	0	0	0	0	0	0	-	-
CC(=O)c1cccc(NC(=O)CN(C)S(=O)(=O)c2cccc3nsnc23)c1	0	0	0	0	0	0	-	-
O=C(O)c1ccc(-c2noc(-c3cccc(Cl)c3)n2)cc1	0	0	0	0	0	0	-	-
CCOc1ccc(N2C(=O)/C(=C/c3cc(OC)c(OC)c(OC)c3)N(CC(=O)OC)C2=S)cc1	0	0	0	0	0	47.6	0	0
COCCN(Cc1ccco1)C(=O)Cn1ncc2c(=O)oc3ccccc3c21	0	0	0	0	0	45.2	0	0
Cc1ccc(Cn2ncc(Cl)c(Cl)c2=O)cc1	104	0	0	?	0	98	0	98
Cc1cc(C)c(C)c(S(=O)(=O)ON2C(=O)c3ccccc3C2=O)c1C	89	0	-53	0	69	56	50	0
O=C(NCC1CCCO1)c1c(O)c2cccc3c2n(c1=O)CC3 (stereo not given)	0	0	0	0	0	0	-	-	Mdm2 MdmX conf=71.0
Cc1cccc(N/C=C/c2onc(C)c2[N+](=O)[O-])c1	0	0	0	0	0	0	-	-
Oc1ccc2ccccc2c1/C=N/Nc1nnc(-c2ncc[nH]2)c2ccccc12	0	0	0	0	0	0	-	-	Mdm2 MdmX conf=91.7
CC(C)(C)c1ccc(C(=O)O/N=C(\N)c2ccccc2)cc1	104	0	0	69	0	72	87	87
CC(C)(C)OC(=O)NCc1ccc(CNC(=O)c2nc[nH]c2C(=O)NCc2ccccc2)cc1	0	0	0	0	0	0	-	-
SMILES	Peg3 promoter	ABHD5 PLIN5 PPI	KKLEB cytotox	MITF TRPM1 inh	CF NFkB inh	HIF-2a inh	HIF-2a inh conf	HIF-1a counter	others
CN(C)CCCN(Cc1ccccc1)C(=S)Nc1cccc(C(F)(F)F)c1	0	0	0	0	0	0	-	-
Cc1ccc2c(c1)Oc1ccc([N+](=O)[O-])cc1C(=O)N2	0	0	0	0	0	0	-	-
CC1=C(C(=O)NC2CCCc3c2cnn3-c2cc(F)cc(F)c2)OCCO1 (stereo not given)	0	0	0	0	0	0	-	-
CCOC(=O)c1c(NC(=O)CSc2ncccn2)sc2c1CC(C)(C)NC2(C)C	0	0	0	0	0	0	-	-
CCSc1nc2ccccc2n1C(=O)/C=C/c1ccc(OC)c(OC)c1	103	0	0	76	84	78	0	101	Mdm2 MdmX conf=102
O=C1CC(C(=O)NC2CCCCC2)C(c2ccccc2)O1 (stereo not given)	0	0	0	0	0	0	-	-
Cc1ccc(C(=O)Nc2ccc3ncccc3c2)cc1	0	0	-64	0	0	43	51	0
Cc1ccc(Sc2ncnc3onc(C)c23)cc1	0	0	0	0	0	0	-	-
O=C(CN(c1ccc(Br)cc1)S(=O)(=O)c1ccc(Cl)c([N+](=O)[O-])c1)NCC1CCCO1 (stereo not given)	95	0	0	85	0	86	0	103
O=c1[nH]c(CN2CCN(S(=O)(=O)/C=C/c3ccccc3)CC2)nc2cc(Cl)ccc12	0	0	0	0	0	50.0	0	93.1
CCCCCOC(=O)CSc1nnc(-c2cc(OC)c(OC)c(OC)c2)o1	0	0	0	0	0	0	-	-
Clc1ccc(-c2nc(/C=N/N3CCOCC3)c3ccccn23)cc1	0	0	0	0	0	0	-	-
O=c1c(Cl)c(Cl)cnn1Cc1nnc(-c2ccc(Cl)cc2)o1	107	0	-82	87	80	94	0	105
COc1ccc(NC(=O)CN(C)CC(=O)N2CC(=O)Nc3ccccc32)cc1	0	0	0	0	0	0	-	-
O=c1[nH]c2ccccc2nc1-c1ccccc1	0	0	0	0	0	0	-	-
CNC(=O)C[C@H]1C(=O)N(CCc2ccccc2)C[C@@H]1Cc1ccccc1	0	0	0	-	0	0	-	-
COc1cc(/C=C/C(=O)c2ccc3c(c2)OCCO3)cc(OC)c1OC	0	0	0	0	0	56.3	47.6	101.1
O=C(Cn1ncc(Cl)c(Cl)c1=O)N1CCOCC1	97	0	0	98	0	84	0	106

Screening results as filed in PubChem BioAssay.
